For three molecules, AC50 and outcome results are on record in PubChem BioAssay (EPA / NIEHS).

Holding throughout (conditions): mRNA level, 48 h; actives raise or lower the signal
Read-out in assay [1]: Cytochrome P450 (CYP2B6), CYP2B6 (gene 1555)
The assay is described as follows: LTEA_HepaRG_CYP2B6: Life Technologies and Expression Analysis (LTEA) Assay for Cytochrome P450 (CYP2B6) using HepaRG (AID 2283481). Put shortly: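 Using 48 h treatment of HepaRG cells in serum-free induction medium, concentrations spanned half-log steps from 100 uM in 0.5% DMSO vehicle. CYP2B6 mRNA induction or loss is scored by qRT-PCR against DMSO.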

Read-out in assay [2]: Cytochrome P450 2C19 (Homo sapiens) (UniProt P33261)
The assay is described as follows: LTEA_HepaRG_CYP2C19: Life Technologies and Expression Analysis (LTEA) Assay for CYP2C19 using HepaRG (AID 2283482). Put shortly:
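Human HepaRG liver cells received test chemicals for 48 h (highest 100 uM, half-log dilutions in 0.5% DMSO). CYP2C19 mRNA induction or loss is read by multiplexed qRT-PCR and fitted in both directions versus vehicle.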

Read-out in the next assay: CYP2C8 (gene 1558)
The assay can be described thus: LTEA_HepaRG_CYP2C8: Life Technologies and Expression Analysis (LTEA) Assay for CYP2C8 using HepaRG (AID 2283483). Put shortly:
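CYP2C8 expression measured by TaqMan qRT-PCR and normalized to three housekeeping genes. HepaRG cultures were treated for 48 h with an eight-point half-log series topping at 100 uM, vehicle 0.5% DMSO, duplicates; fitted both directions against DMSO.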

Read-out in another assay: CYP2C9 (gene 1559)
The assay is described as follows: LTEA_HepaRG_CYP2C9: Life Technologies and Expression Analysis (LTEA) Assay for CYP2C9 using HepaRG (AID 2283484). The essentials: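 CYP2C9 transcript level, quantified by TaqMan qRT-PCR against three housekeeping genes, was fitted bidirectionally relative to 0.5% DMSO. HepaRG cultures were treated 48 h, in duplicate, at eight half-log concentrations topping at 100 uM.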

Read-out in a further assay: CYP2E1 (gene 1571)
The assay can be described thus: LTEA_HepaRG_CYP2E1: Life Technologies and Expression Analysis (LTEA) Assay for CYP2E1 using HepaRG (AID 2283485). Put shortly:
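Assay uses 48 h exposure of HepaRG hepatic cells, eight concentrations to 100 uM. Expression of CYP2E1 is quantified by TaqMan qRT-PCR with ACTB, GAPDH and POLR2A normalization; curves fitted in both directions relative to vehicle.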

Read-out in another assay: CYP4A11 (gene 1579)
The assay is described as follows: LTEA_HepaRG_CYP4A11: Life Technologies and Expression Analysis (LTEA) Assay for CYP4A11 using HepaRG (AID 2283486). The essentials:
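Readout is CYP4A11 mRNA induction or suppression (qRT-PCR, ACTB/GAPDH/POLR2A normalization) in human HepaRG cells after 48 h chemical treatment, concentrations to 100 uM in 0.5% DMSO, fitted bidirectionally against vehicle.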

Read-out in assay [3]: Cytochrome P450 3A4 (Homo sapiens) (UniProt P08684)
The assay can be described thus: LTEA_HepaRG_CYP3A4: Life Technologies and Expression Analysis (LTEA) Assay for CYP3A4 using HepaRG (AID 2283487). Put shortly: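 Differentiated HepaRG cells in serum-free induction medium exposed in duplicate for 48 h to 8 half-log concentrations up to 100 uM in 0.5% DMSO. CYP3A4 mRNA measured by qRT-PCR normalized to ACTB, GAPDH and POLR2A; bidirectional fit versus DMSO.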

Read-out in assay [4]: DNA damage-inducible transcript 3 (DDIT3), DDIT3 (gene 1649)
The assay can be described thus: LTEA_HepaRG_DDIT3: Life Technologies and Expression Analysis (LTEA) Assay for DNA damage-inducible transcript 3 (DDIT3) using HepaRG (AID 2283488). Put shortly: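 Eight-point concentration-response (100 uM highest, half-log dilutions) in HepaRG, 48 h, duplicate wells. Endpoint: qRT-PCR mRNA, normalized (ACTB, GAPDH, POLR2A), bidirectional fitting with DMSO as baseline.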

Read-out in assay [5]: Pro-epidermal growth factor (Homo sapiens) (UniProt P01133)
The assay is described as follows: LTEA_HepaRG_EGF: Life Technologies and Expression Analysis (LTEA) Assay for Epidermal growth factor (EGF) using HepaRG (AID 2283489). Put shortly: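 EGF expression changes in human HepaRG cells are scored by bidirectional fitting relative to 0.5% DMSO controls. Chemicals are tested at eight half-log concentrations up to 100 uM for 48 h in serum-free induction medium.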

Read-out in assay [6]: Early growth response protein 1 (EGR1) transcription factor, EGR1 (gene 1958)
The assay is described as follows: LTEA_HepaRG_EGR1: Life Technologies and Expression Analysis (LTEA) Assay for Early growth response protein 1 (EGR1) transcription factor using HepaRG (AID 2283490). The essentials:
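EGR1 transcript levels quantified by qRT-PCR (Fluidigm arrays) against three housekeeping genes after 48 h chemical exposure of HepaRG cells. Eight-point half-log series topping at 100 uM, 0.5% DMSO vehicle, analyzed for gain or loss.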

Read-out in assay [7]: Ezrin (EZR), EZR (gene 7430)
The assay is described as follows: LTEA_HepaRG_EZR: Life Technologies and Expression Analysis (LTEA) Assay for Ezrin (EZR) using HepaRG (AID 2283491). The essentials: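 Differentiated human HepaRG cells, 48 h after plating, were exposed in serum-free induction medium for 48 hours to eight half-log concentrations up to 100 uM in 0.5% DMSO. EZR mRNA was measured by TaqMan qRT-PCR, normalized to ACTB, GAPDH and POLR2A, and fitted bidirectionally against DMSO.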

Read-out in assay [8]: Cytochrome P450 3A7 (Homo sapiens) (UniProt P24462)
The assay can be described thus: LTEA_HepaRG_CYP3A7: Life Technologies and Expression Analysis (LTEA) Assay for CYP3A7 using HepaRG (AID 2283492). The essentials:
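Cells were thawed, plated, cultured 48 h, then treated for a further 48 h with chemicals (eight-point half-log series from 100 uM, 0.5% DMSO). RNA was isolated and CYP3A7 expression quantified by qRT-PCR normalised to ACTB, GAPDH and POLR2A.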

Read-out in a further assay: CYP3A5 (gene 1577)
The assay can be described thus: LTEA_HepaRG_CYP3A5: Life Technologies and Expression Analysis (LTEA) Assay for CYP3A5 using HepaRG (AID 2283493). Put shortly: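 Readout was CYP3A5 mRNA by qRT-PCR. HepaRG cultures were exposed for 48 h in serum-free induction medium to chemicals at up to 100 uM, and responses were fitted in both directions relative to DMSO vehicle.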

Read-out in assay [9]: Fatty Acid-Binding Protein 1 (FABP1), FABP1 (gene 2168)
The assay can be described thus: LTEA_HepaRG_FABP1: Life Technologies and Expression Analysis (LTEA) Assay for Fatty Acid-Binding Protein 1 (FABP1) using HepaRG (AID 2283494). The essentials: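 FABP1 expression by TaqMan qRT-PCR, normalised to three housekeeping genes, in HepaRG cells after 48 h chemical treatment. Eight-point half-log series topping at 100 uM in 0.5% DMSO, duplicates; gain or loss fitted relative to vehicle.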

Read-out in assay [10]: Cytochrome P450 4A22 (Homo sapiens) (UniProt Q5TCH4)
The assay is described as follows: LTEA_HepaRG_CYP4A22: Life Technologies and Expression Analysis (LTEA) Assay for Cytochrome P450 4A22 (CYP4A22) using HepaRG (AID 2283495). The essentials:
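Cryopreserved HepaRG cells, plated and cultured 48 h, then switched to serum-free induction medium and treated 48 h (duplicates, up to 100 uM, half-log steps, 0.5% DMSO). Expression change of CYP4A22 was fitted bidirectionally against vehicle.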

Read-out in assay [11]: Cytochrome P450 7A1 (Homo sapiens) (UniProt P22680)
The assay can be described thus: LTEA_HepaRG_CYP7A1: Life Technologies and Expression Analysis (LTEA) Assay for Cytochrome P450 7A1 (CYP7A1) using HepaRG (AID 2283496). Put shortly: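 Using 0.5% DMSO as vehicle and baseline, chemicals were tested in duplicate over an 8-point range from 100 uM on HepaRG cells for 48 h; qRT-PCR signals were normalised to ACTB, GAPDH and POLR2A.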

Read-out in assay [12]: Glutathione S-Transferase (GSTA2), GSTA2 (gene 2939)
The assay is described as follows: LTEA_HepaRG_GSTA2: Life Technologies and Expression Analysis (LTEA) Assay for Glutathione S-Transferase (GSTA2) using HepaRG (AID 2283497). Put shortly:
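GSTA2 transcript levels came from Fluidigm TaqMan qRT-PCR normalized to three housekeeping genes, fitted in both directions against DMSO. HepaRG cultures received chemicals for 48 h in serum-free induction medium (0.5% DMSO), 8 half-log concentrations up to 100 uM, duplicate.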

Read-out in assay [13]: Glutamate-cysteine ligase catalytic (GCLC), GCLC (gene 2729)
The assay can be described thus: LTEA_HepaRG_GCLC: Life Technologies and Expression Analysis (LTEA) Assay for Glutamate-cysteine ligase catalytic (GCLC) using HepaRG (AID 2283498). The essentials:
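Expression by TaqMan qRT-PCR, normalized to three housekeeping genes (ACTB, GAPDH, POLR2A), with up- or down-regulation fitted against DMSO. HepaRG cells dosed in duplicate for 48 h with 8 half-log concentrations up to 100 uM, vehicle 0.5% DMSO.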

Read-out in assay [14]: growth arrest and DNA damage 45 (GADD45G), GADD45G (gene 10912)
The assay can be described thus: LTEA_HepaRG_GADD45G: Life Technologies and Expression Analysis (LTEA) Assay for growth arrest and DNA damage 45 (GADD45G) using HepaRG (AID 2283499). The essentials: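 Human hepatic HepaRG line treated 48 h with chemicals (eight concentrations, half-log steps from 100 uM); transcript induction or repression of GADD45G scored by qRT-PCR versus DMSO vehicle.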

Read-out in assay [15]: Glutamate-cysteine ligase regulatory (GCLM), GCLM (gene 2730)
The assay is described as follows: LTEA_HepaRG_GCLM: Life Technologies and Expression Analysis (LTEA) Assay for Glutamate-cysteine ligase regulatory (GCLM) using HepaRG (AID 2283500). Put shortly:
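In this multiplexed HepaRG gene-expression assay, GCLM mRNA change after 48 h treatment (8 concentrations, max 100 uM) was scored against DMSO by bidirectional curve fitting.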

Active and inactive are the calls of the source. How the source made its calls: active means hit-call score of the fitted dose curve at least 0.9, where 1 is the maximum; inactive means score below 0.9.

Chain of Cytochrome P450 3A7 (Homo sapiens) (P24462 whole entry, looked up): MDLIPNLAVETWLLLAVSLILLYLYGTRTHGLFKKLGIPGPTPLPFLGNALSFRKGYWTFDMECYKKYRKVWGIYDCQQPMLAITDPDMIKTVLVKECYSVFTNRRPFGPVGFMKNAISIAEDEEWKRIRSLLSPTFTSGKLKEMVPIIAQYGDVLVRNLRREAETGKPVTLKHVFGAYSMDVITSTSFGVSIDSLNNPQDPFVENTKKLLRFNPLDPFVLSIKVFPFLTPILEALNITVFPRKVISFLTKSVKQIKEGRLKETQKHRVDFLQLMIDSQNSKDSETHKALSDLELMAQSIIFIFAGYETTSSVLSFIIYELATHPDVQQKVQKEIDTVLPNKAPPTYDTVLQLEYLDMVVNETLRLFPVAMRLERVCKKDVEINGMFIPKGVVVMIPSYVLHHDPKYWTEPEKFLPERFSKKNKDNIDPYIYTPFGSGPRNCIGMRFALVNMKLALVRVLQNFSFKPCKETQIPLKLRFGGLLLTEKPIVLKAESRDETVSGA
Chain of Cytochrome P450 3A4 (Homo sapiens) (P08684 whole entry, looked up): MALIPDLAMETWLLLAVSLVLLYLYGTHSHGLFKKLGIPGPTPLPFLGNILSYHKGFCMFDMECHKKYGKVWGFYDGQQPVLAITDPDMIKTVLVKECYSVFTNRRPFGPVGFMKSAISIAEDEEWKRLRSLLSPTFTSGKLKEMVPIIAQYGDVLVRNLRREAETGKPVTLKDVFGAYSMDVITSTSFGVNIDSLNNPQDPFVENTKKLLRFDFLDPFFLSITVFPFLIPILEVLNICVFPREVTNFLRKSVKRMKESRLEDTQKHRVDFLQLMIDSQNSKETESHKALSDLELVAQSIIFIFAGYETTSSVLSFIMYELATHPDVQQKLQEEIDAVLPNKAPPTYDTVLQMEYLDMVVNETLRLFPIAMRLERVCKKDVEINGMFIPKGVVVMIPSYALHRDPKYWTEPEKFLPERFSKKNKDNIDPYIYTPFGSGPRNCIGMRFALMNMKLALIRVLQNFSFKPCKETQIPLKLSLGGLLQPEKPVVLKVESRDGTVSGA
Chain of Cytochrome P450 2C19 (Homo sapiens) (P33261 whole entry, looked up): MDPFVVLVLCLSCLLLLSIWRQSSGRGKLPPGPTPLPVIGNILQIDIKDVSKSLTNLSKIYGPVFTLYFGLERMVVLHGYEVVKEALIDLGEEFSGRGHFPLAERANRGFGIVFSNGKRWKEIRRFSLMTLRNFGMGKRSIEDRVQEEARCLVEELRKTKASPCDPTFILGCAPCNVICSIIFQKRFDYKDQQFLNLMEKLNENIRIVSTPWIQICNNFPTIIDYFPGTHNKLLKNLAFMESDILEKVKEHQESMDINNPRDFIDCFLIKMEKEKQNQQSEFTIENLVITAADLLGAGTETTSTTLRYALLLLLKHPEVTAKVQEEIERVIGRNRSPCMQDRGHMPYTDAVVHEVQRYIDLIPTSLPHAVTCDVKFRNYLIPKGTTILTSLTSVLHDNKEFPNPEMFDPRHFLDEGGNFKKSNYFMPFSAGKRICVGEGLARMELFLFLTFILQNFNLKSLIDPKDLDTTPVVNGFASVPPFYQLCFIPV

Consider `O=C(O)C1C2CCC(O2)C1C(=O)O` (stereo not drawn), for which the AC50 in [1] is 77.7 µM (active); in assay [2] it was 82 µM (active); with CYP2C8 (gene 1558) it was 58.9 µM (active); with CYP2C9 (gene 1559), 86.7 µM (active); in the assay with CYP2E1 (gene 1571), 45.4 µM (active); with CYP4A11 (gene 1579), 50 µM (active). Further, the AC50 in assay [3] is 79.7 µM (active); in assay [4], 50 µM (active); in assay [5], 13.9 µM (active); in assay [7], 9.92 µM (active); in [8], 61.1 µM (active); in assay [9] it was 77.9 µM (active). In addition, the values for the AC50 in assay [10], in assay [11] and in assay [12] were 50 µM (active), 71.5 µM (active) and 72.4 µM (active), respectively. In addition, the molecule was called inactive (in assay [6]; with CYP3A5 (gene 1577); in assay [13]; in assay [14]).
For `CC(C)(C)OOC(C)(C)CCC(C)(C)OOC(C)(C)C`, the molecule was classed as inactive (in assay [1]; in [2]; with CYP2C8 (gene 1558); with CYP2C9 (gene 1559); with CYP2E1 (gene 1571); with CYP4A11 (gene 1579)). In addition, the molecule was called inactive in assay [3], in [4], in [5], in assay [6], in assay [7] and in assay [8]. For the same molecule, the call in [9], in [10], in assay [11], in [12], in [13] and in assay [14] was inactive. Moreover, the call in assay [15] was inactive.
Turning to `CN(C)C(=O)Nc1ccc(Cl)cc1`, the AC50 in assay [1] is 22.5 µM (active); in the assay with CYP2E1 (gene 1571), 50 µM (active). In addition, the molecule was called inactive (in [2]; with CYP2C8 (gene 1558); with CYP2C9 (gene 1559); with CYP4A11 (gene 1579); in assay [3]; in [4]). Besides, the result (in [5]; in assay [6]; in assay [7]; in assay [8]; in the assay with CYP3A5 (gene 1577); in assay [9]) was inactive. The result in assay [10], in [11], in [12], in assay [13], in [14] and in assay [15] was inactive.

For orientation: AC50 means the concentration giving half of the maximal activity seen.
